According to PubChem BioAssay AID2391 (Southern Research Specialized Biocontainment Screening …, 2010):
Screen size: about 310,000 compounds; about 410 (0.13%) were called active. Roughly 2% stayed inconclusive and do not appear here. How the calls were made is not given here. Only a sample is shown. Potency and affinity values are given separately.

Assay: RSV antiviral activity via CPE protection, HEp-2 cells, primary 10 µM value included (AID 2391)
Conditions: RSV-induced CPE inhibition, at 10 µM, hits give high values
For CCOc1cc(C(=S)N2CCCC2)ccc1O, the CPE inhibition was 0.51% (inactive).
For COC(=O)N/N=C/c1ccc(-c2cc(Cl)ccc2Cl)o1, the CPE inhibition was -0.35% (inactive).
For COC(=O)N/N=C/c1ccc(-c2cc(Cl)cc(Cl)c2)o1, the CPE inhibition was 42.2% (inactive).
For Cc1ccc(C(=O)N2CCN3C(=O)c4ccccc4C23c2ccccc2)cc1 (stereo not given), the CPE inhibition was 3.84% (inactive).
For O=C(c1ccc(F)cc1)N1CCN2C(=O)c3ccccc3C12c1ccc(Cl)cc1 (stereo not given), the CPE inhibition was 73.1% (inactive).
For Cc1nc2ccccc2nc1OCc1ccc([N+](=O)[O-])cc1, the CPE inhibition was 1.85% (inactive).
With Nc1ccc(C(=O)Nc2ccco2)cc1 the CPE inhibition was 0.93% (inactive).
With Nc1c(-c2cccs2)cnc2c(-c3ccc(F)cc3)cnn12 the CPE inhibition was 10.8% (inactive).
With CCCn1c(SCC(=O)Nc2cc(C)on2)nc2c1c(=O)n(C)c(=O)n2C the CPE inhibition was -0.53% (inactive).
In the case of COc1ccc(S(=O)(=O)N2CCCCC2)cc1NC(=O)C1CC1, the CPE inhibition was -0.43% (inactive).
For O=C(COC(=O)c1cnccn1)c1ccc(C2CCCCC2)cc1, the CPE inhibition was 1.84% (inactive).
With Cc1cccc(N(Cc2ccccc2)C(=O)CSC(C)C(=O)Nc2cc(C)on2)c1 (stereo not given) the CPE inhibition was 15.8% (inactive).
For Cc1cc(NC(=O)C(C)SCC(=O)OCC(=O)N(C)c2ccccc2)no1 (stereo not given), the CPE inhibition was 0.41% (inactive).
For CNC(=S)SCCOc1ccccc1, the CPE inhibition was 1.7% (inactive).
With COc1ccc(-n2nc(C(=O)NCC(=O)N3CCCC(C)C3)c3ccccc3c2=O)cc1 (stereo not given) the CPE inhibition was 2.49% (inactive).
With COc1ccc2cc3cc(C(=O)NC4CC4)sc3nc2c1 the CPE inhibition was 6.36% (inactive).
For CCC(C)NC(=O)c1cc2cc3ccc(OC)cc3nc2o1 (stereo not given), the CPE inhibition was 4.45% (inactive).
With CCc1ccccc1NC(=O)NNC(=O)CCc1ccc(OC)cc1 the CPE inhibition was 1.38% (inactive).
In the case of COc1cccc(CNCc2cc(OC)cc(OC)c2)c1, the CPE inhibition was -0.77% (inactive).
For C(=N\Nc1nc(Nc2ccccc2)nc(N2CCOCC2)n1)/c1c[nH]c2ccccc12, the CPE inhibition was 38.2% (inactive).
For CN(C)c1nc(N/N=C/c2c[nH]c3ccccc23)nc(N2CCOCC2)n1, the CPE inhibition was 5.13% (inactive).
For Cc1ccc(S(=O)(=O)NC2CCSC2=O)cc1C (stereo not given), the CPE inhibition was 0% (inactive).
With COc1cccc(C(c2c(NC(=O)c3ccco3)sc(C)c2C)N2CCOCC2)c1 (stereo not given) the CPE inhibition was 0.09% (inactive).
For Cc1sc(NC(=O)c2ccco2)c(C(c2ccncc2)N2CCOCC2)c1C (stereo not given), the CPE inhibition was 6.19% (inactive).
With COC(=O)c1ccccc1S(=O)(=O)N1CCC(C(=O)OC(C)C(=O)NC(N)=O)CC1 (stereo not given) the CPE inhibition was 1.21% (inactive).
With CCOc1ccc(OCCNC(=O)c2oc3ccccc3c2COC)cc1 the CPE inhibition was 2.63% (inactive).
For O=C1CCCCC1C(=O)c1cn(-c2ccc(Cl)c(Cl)c2)nn1 (stereo not given), the CPE inhibition was 1.71% (inactive).
For N#Cc1c(N2CCCCC2)nc(N)c2c(N)nc3c(c12)CC(c1ccccc1)O3 (stereo not given), the CPE inhibition was 18.6% (inactive).
In the case of O=C(c1cc2nc(-c3ccccc3)cc(-c3ccccc3)n2n1)N1CCCC1, the CPE inhibition was -1.34% (inactive).
For O=C(O)c1cc2nc(-c3ccccc3)cc(-c3ccccc3)n2n1, the CPE inhibition was 0.05% (inactive).
With CN1CCN(C(=O)c2cc3nc(-c4ccccc4)cc(-c4ccccc4)n3n2)CC1 the CPE inhibition was -2.59% (inactive).
For CC1CCN(C(=O)c2cc3nc(-c4ccccc4)cc(-c4ccccc4)n3n2)CC1, the CPE inhibition was -0.54% (inactive).
With COc1cc(C2C(C#N)=C(N)Oc3c2oc(CO)cc3=O)ccc1OC(C)C (stereo not given) the CPE inhibition was 0.67% (inactive).
With Cc1c(C)c2c(OCC(=O)NCc3ccccn3)cc3c(c2oc1=O)CCC(C)(C)O3 the CPE inhibition was -0.55% (inactive).
In the case of Cn1c(C(O)c2ccccc2)nc(Cl)c1Cl (stereo not given), the CPE inhibition was 2.93% (inactive).
For COc1ccc(-n2c(=O)c3ccccc3n(CC(=O)NC3CCCC3)c2=O)cc1, the CPE inhibition was 0.83% (inactive).
In the case of C#CCOCCOCCOCCNc1nc(N2CCOCC2)nc(N2CCN(C(=O)CCCCCCCCCCNC(=O)[C@@H]([C@H](C)O)n3cc(C)nn3)CC2)n1, the CPE inhibition was 2.9% (inactive).
For C#CCOCCOCCOCCNc1nc(N2CCN(C(=O)CCCCCCCCCCNC(=O)[C@H](CCCCN)n3cc(C)nn3)CC2)nc(N2CCN(C(=O)CCCCCCCCCCNC(=O)[C@@H]([C@H](C)O)n3cc(C)nn3)CC2)n1, the CPE inhibition was 8.35% (inactive).
For CCOc1ccc(C(C)=O)cc1Cn1c(=O)oc2ccccc21, the CPE inhibition was 9.32% (inactive).
For O=c1[nH]c(C2CCN(S(=O)(=O)c3ccc(F)cc3)CC2)nc2c1nnn2Cc1ccc2c(c1)OCCO2, the CPE inhibition was 64.8% (inactive).
In the case of O=c1[nH]c(C2CCN(S(=O)(=O)c3ccc4c(c3)OCCO4)CC2)nc2c1nnn2Cc1cccc(F)c1, the CPE inhibition was 67.8% (inactive).
With O=c1[nH]c(C2CCN(S(=O)(=O)c3ccccc3)CC2)nc2c1nnn2Cc1ccccc1 the CPE inhibition was 19.1% (inactive).
In the case of Cc1ccc(Cn2nnc3c(=O)[nH]c(C4CCN(S(=O)(=O)c5ccc(F)cc5)CC4)nc32)cc1, the CPE inhibition was 13.9% (inactive).
In the case of O=c1[nH]c(C2CCN(S(=O)(=O)c3ccccc3F)CC2)nc2c1nnn2Cc1ccc(F)cc1, the CPE inhibition was 39% (inactive).
In the case of O=c1[nH]c(C2CCN(S(=O)(=O)c3ccc4c(c3)OCCO4)CC2)nc2c1nnn2Cc1ccc(F)cc1, the CPE inhibition was 63.7% (inactive).
For O=c1[nH]c(C2CCN(S(=O)(=O)/C=C/c3ccccc3)CC2)nc2c1nnn2Cc1ccccc1, the CPE inhibition was 76.1% (inactive).
With Cc1ccc(Cn2nnc3c(=O)[nH]c(C4CCN(S(=O)(=O)c5ccccc5F)CC4)nc32)cc1 the CPE inhibition was 84.2% (inactive).
For COC(=O)CC(c1ccc(C#N)cc1)n1c(C)ccc1C (stereo not given), the CPE inhibition was -0.14% (inactive).
With Cc1ccccc1COn1nnc2ccc(S(=O)(=O)N3CCOCC3)cc21 the CPE inhibition was -1.48% (inactive).
In the case of O=C(NC1CCCCC1)N1CCN(c2ncccn2)CC1, the CPE inhibition was 2.35% (inactive).
In the case of COc1ccccc1-n1c(SCC(=O)Nc2ccc(Br)cc2)nc(O)cc1=O, the CPE inhibition was 0.85% (inactive).
For COC(=O)Nc1ccc(S(=O)(=O)N(CCO)CCO)cc1, the CPE inhibition was -0.61% (inactive).
In the case of Cc1cccc(NC(=O)c2ccc(COc3ccc(Cl)cc3Cl)o2)n1, the CPE inhibition was -0.26% (inactive).
In the case of O=c1[nH]c(C2CCCN(S(=O)(=O)c3ccccc3)C2)nc2c1nnn2Cc1ccc(OC(F)(F)F)cc1 (stereo not given), the CPE inhibition was 1.75% (inactive).
For CC(C)[N+](C)(C)CC#CC(O)(c1ccccc1)c1ccccc1, the CPE inhibition was -0.2% (inactive).
For N#Cc1ccc(CN2CCN(C(=O)CC(NC(=O)c3ccccc3)c3ccccc3)CC2)cc1 (stereo not given), the CPE inhibition was 2.31% (inactive).
In the case of COC(=O)/C=C1\S/C(=N/NC(=O)c2ccc(OC)cc2)NC1=O, the CPE inhibition was -1.09% (inactive).
In the case of C/C(N)=C(/C#N)C(=O)COC(=O)c1ccc(C#N)cc1, the CPE inhibition was 0.83% (inactive).
For C/C(N)=C(/C#N)C(=O)COC(=O)c1ccc(O)cc1, the CPE inhibition was 1.45% (inactive).
For O=C1CC(C(=O)N2CCc3ccccc32)CN1c1ccc(F)cc1 (stereo not given), the CPE inhibition was 2.7% (inactive).
With O=C(CNC(=O)c1ccc(Cl)cc1)OCc1nc2ccccc2s1 the CPE inhibition was 3.12% (inactive).
For Cc1ccc(-c2nc3cccnc3s2)cc1NS(C)(=O)=O, the CPE inhibition was 0.25% (inactive).
In the case of Cc1cc(-c2nc3cccnc3s2)ccc1NS(=O)(=O)c1cccs1, the CPE inhibition was 3.81% (inactive).
For CCOc1ccc(NC(=O)CN(C)S(=O)(=O)c2ccc(-c3ccc(=O)[nH]n3)s2)cc1, the CPE inhibition was 3.93% (inactive).
With CCOC(=O)c1ccc(NC(=S)N2CCSC2c2ccc(Cl)cc2)cc1 (stereo not given) the CPE inhibition was 52% (inactive).
With CCOC(=O)c1ccc(NC(=S)N2CCSC2c2ccc(OC)cc2)cc1 (stereo not given) the CPE inhibition was 11.4% (inactive).
In the case of O=C(Cn1ncc2c1-c1ccccc1OC2)N1CCN(Cc2ccccc2)CC1, the CPE inhibition was -1.42% (inactive).
In the case of COc1ccc(C(=O)NN2CCCCC2)cc1OC, the CPE inhibition was 1.22% (inactive).
With COc1ccccc1COCC(O)CN1CCN(S(=O)(=O)c2cccc(F)c2)CC1 (stereo not given) the CPE inhibition was 0.54% (inactive).
For Cc1ccc(NC(=O)CC(N)=S)cc1, the CPE inhibition was 0.37% (inactive).
In the case of O=C(O)COc1ccc2c3c(c(=O)oc2c1)CCCC3, the CPE inhibition was -1.38% (inactive).
For CC(=O)COc1ccc2c3c(c(=O)oc2c1)CCCC3, the CPE inhibition was 27% (inactive).
For O=C(O)c1ccccc1NCc1ccco1, the CPE inhibition was 0.7% (inactive).
With CC(=O)Nc1ccc(S(=O)(=O)n2cnc3cc(C)c(C)cc32)cc1 the CPE inhibition was 14.6% (inactive).
In the case of COc1ccc(/C(C)=N/NC(=O)CNC(=O)/C=C/c2ccccc2OC)cc1, the CPE inhibition was 2.31% (inactive).
For CCc1ccc(/C(C)=N/NC(=O)CNC(=O)/C=C/c2ccccc2OC)cc1, the CPE inhibition was 5.6% (inactive).
For O=c1cc(CN2CCN(C/C=C/c3ccccc3)CC2)c2cc(O)c(-c3ccccc3)cc2o1, the CPE inhibition was 2.21% (inactive).
With CC(=O)NCCN=C(C)c1sc2ccccc2c1O the CPE inhibition was 2.52% (inactive).
In the case of CCCCNC(=O)CC1N=C2c3ccccc3N=C(SCC(=O)Nc3cccc(OC)c3)N2C1=O (stereo not given), the CPE inhibition was 0.81% (inactive).
For CCCCNC(=O)CC1N=C2c3ccccc3N=C(SCC(=O)Nc3ccccc3OC)N2C1=O (stereo not given), the CPE inhibition was 8.13% (inactive).
With Cn1ccnc1SCC(=O)Nc1cccc(S(=O)(=O)N2CCCCC2)c1 the CPE inhibition was 5.08% (inactive).
For O=C(Nc1nc(-c2ccc(Cl)cc2Cl)cs1)C1CCCO1 (stereo not given), the CPE inhibition was 7.12% (inactive).
For COc1cc(/C=C/C(=O)NCc2nc3ccccc3[nH]2)cc(OC)c1OC, the CPE inhibition was 3.24% (inactive).
For COc1ccc(C(=O)NCc2nc3ccccc3[nH]2)cc1OC, the CPE inhibition was 1.66% (inactive).
With CCCSC1=C(C#N)C(c2cccs2)CC(=O)N1 (stereo not given) the CPE inhibition was 0.6% (inactive).
In the case of CC1=C(C(=O)OC(C)C)C2(O)C(=O)c3ccccc3C2(O)N1 (stereo not given), the CPE inhibition was 0.34% (inactive).
For CC(C)CNC(=O)c1cc([N+](=O)[O-])ccc1N1CCCCC1, the CPE inhibition was 1.62% (inactive).
For CC12CCC(=O)C=C1CCC1C2C(=O)CC2(C)C1CC[C@]2(O)C(=O)CO (stereo not given in full), the CPE inhibition was 1.47% (inactive).
For CC(CCc1ccc(O)cc1)NCCC(c1ccccc1)c1ccccc1 (stereo not given), the CPE inhibition was 1.43% (inactive).
For CC(CCc1ccc(O)cc1)NCc1ccc(Cl)cc1Cl (stereo not given), the CPE inhibition was 0.07% (inactive).
